# Values joined by “and” are separate entries in the source; they are usually repeats but may differ in a detail not shown here. Identical values can stand only once. Like-named read-outs stand apart in the source and are kept apart here.
# Experiments:
# SRPK3 = conditions: concentration: 1 μM, replicates: in singlicate, n = 1
# STK16 = conditions: concentration: 1 μM, replicates: in singlicate, n = 1
# STK33 = conditions: concentration: 1 μM, replicates: in singlicate, n = 1
# STK35 = conditions: concentration: 1 μM, replicates: in singlicate, n = 1
# STK36 = conditions: concentration: 1 μM, replicates: in singlicate, n = 1
# STK39 = conditions: concentration: 1 μM, replicates: in singlicate, n = 1
# SYK = conditions: concentration: 1 μM, replicates: in singlicate, n = 1
# SgK110 = conditions: concentration: 1 μM, replicates: in singlicate; n = 1
# TAK1 = system: T1, TAK1; conditions: concentration: 1 μM, replicates: in singlicate, n = 1
# T1 construct: gene MAP3K7
# TAOK1 = conditions: concentration: 1 μM, replicates: in singlicate, n = 1
# 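Further: KINOMEscan kinase panel screen.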
SMILES,%Inh (SRPK3) [%],%Inh (STK16) [%],%Inh (STK33) [%],%Inh (STK35) [%],%Inh (STK36) [%],%Inh (STK39) [%],%Inh (SYK) [%],%Inh (SgK110) [%],%Inh (TAK1) [%],%Inh (TAOK1) [%],%Inh (STK16; 1 µM),%Inh (STK35; 1 µM),%Inh (STK36; 1 µM),%Inh (STK39; 1 µM),%Inh (SYK; 1 µM),%Inh (TAK1; 1 µM),%Inh (TAOK1; 1 µM),%Inh (SRPK3; 1 µM),%Inh (STK33; 1 µM)
Nc1nc(-c2ccc3c(N)n[nH]c3c2)cc(N2CCCC2)n1 [GSK2227430],0,8,0,0,0,0,0,0,0,0,,,,,,,,,
Cl.Oc1cccc(Nc2ccnc3cc(-c4ccncc4)ccc23)c1 [GW494601],0,26,41,0,0,1,82,0,41,0,,,,,,,,,
Cc1nnc(-c2ccc3occ(-c4ccc(C(C)O)cc4)c3c2)o1 (stereo not shown),0,12,0,32,19,0,14,25,25,0,,,,,,,,,
O=C1NC(=O)C(N2CCc3ccccc32)=C1c1cccc(Cl)c1 [SB-408010],31,26,0,19,16,54,0,1,21,0,,,,,,,,,
NS(=O)(=O)c1cccc(-c2ccc3ncc(N4CCOCC4)nc3c2)c1 [GSK1535721],0,16,0,0,5,1,0,1,16,14,,,,,,,,,
O=C(NOCC1CC1)c1ccc(F)c(F)c1Nc1ccc(I)cc1Cl,7,0,0,0,0,0,0,0,11,0,,,,,,,,,
Cc1ccc(NC(=O)c2ccnc(N3CCN(C)CC3)c2)cc1-c1ccc(C(=O)NCC2CC2)cc1 [GW775604],5,0,0,1,0,0,26,3,0,0,,,,,,,,,
O=c1cc(N2CCOCC2)nc2n(Cc3cccc(F)c3)ccn12 [GSK2297430],7,14,0,18,0,0,11,0,0,0,,,,,,,,,
CCc1ccnc(/C=C/c2n[nH]c3cc(Sc4ccccc4C(=O)NC)ccc23)c1,14,0,4,0,12,0,0,47,1,0,,,,,,,,,
Cc1ccc(C(=O)NCC(N)=O)cc1-n1c(C)cc(OCc2ccc(F)cc2F)c(Br)c1=O,21,10,10,10,15,0,20,0,0,0,,,,,,,,,
Fc1ccc(-c2ncn(CCCN3CCOCC3)c2-c2ccccn2)cc1 [SB-211742],3,0,7,0,0,0,17,16,0,0,,,,,,,,,
CC(C)(CN)c1nc(-c2ccc(Cl)c(O)c2)c(-c2ccncc2)[nH]1.O=C(O)C(F)(F)F [SB-477794],0,,52,,,,,0,,,18% and 0%,59% and 62%,86% and 87%,42% and 20%,13% and 28%,62% and 75%,2% and 16%,,
Cn1cc(-c2ccc3c(c2)CCN3C(=O)Cc2ccccc2Cl)c2c(N)ncnc21 [GSK2608885],0,34,18,95.9,100,1,51,0,5,50,,,,,,,,,
O=C(Nc1n[nH]c2cc(-c3cccc(F)c3)ccc12)C1CC1 [SB-735464],37,5,0,12,16,0,4,0,6,40,,,,,,,,,
Cc1cccc(Cn2ccn3c(=O)cc(N4CCOCC4)nc23)c1 [GSK2297542],0,61,0,0,0,0,22,0,13,0,,,,,,,,,
[2H]C([2H])(c1cccc(C(F)(F)F)c1C)n1ccn2c(=O)nc(N3CCOCC3)cc12 [GSK2336394],0,0,0,0,0,1,42,0,0,0,,,,,,,,,
CN1c2ccc(NCc3ccc(F)cc3)cc2-c2c(cnn2C)S1(=O)=O,0,0,0,0,0,0,8,67,0,0,,,,,,,,,

SMILES,%Inh (SRPK3) [%],%Inh (STK16) [%],%Inh (STK33) [%],%Inh (STK35) [%],%Inh (STK36) [%],%Inh (STK39) [%],%Inh (SYK) [%],%Inh (SgK110) [%],%Inh (TAK1) [%],%Inh (TAOK1) [%],%Inh (STK16; 1 µM),%Inh (STK35; 1 µM),%Inh (STK36; 1 µM),%Inh (STK39; 1 µM),%Inh (SYK; 1 µM),%Inh (TAK1; 1 µM),%Inh (TAOK1; 1 µM),%Inh (SRPK3; 1 µM),%Inh (STK33; 1 µM)
CN(C(=O)c1ccc(-c2cc(-c3c[nH]nc3-c3ccccn3)ccn2)cc1)C1CCOCC1 [GW810083],11,0,0,0,0,17,0,0,24,0,,,,,,,,,
c1ccc(-c2n[nH]cc2-c2ccnc3ccccc23)nc1 [GW271431],0,18,8,19,0,0,44,0,50,0,,,,,,,,,
CNc1ncnc2[nH]ncc12 [SKF-18355],10,0,0,0,0,9,22,0,0,0,,,,,,,,,
CCCCCc1nc2c(N)ncnc2n1CCCCC [SKF-97255],0,9,0,0,0,7,20,3,0,0,,,,,,,,,
CCn1cnc2c(N)ncnc21 [GW345098],18,12,10,0,5,0,3,0,4,16,,,,,,,,,
Cc1c(Cn2c(C)nn3c(=O)cc(N4CCOC(C)C4)nc23)cccc1C(F)(F)F (stereo not shown) [GSK2344444],0,0,0,0,0,6,12,0,0,0,,,,,,,,,
COc1cc2c(cc1OCCN1CCN(C)CC1)ncc1c3ccc(C#N)cc3[nH]c21,0,10,25,0,0,11,8,0,90.6,0,,,,,,,,,
Cc1nnc(-c2ccc(C)c(-c3ccc(C(=O)Nc4ccc(NS(C)(=O)=O)cc4)cc3)c2)o1 [GW702865],3,0,0,0,24,14,33,4,4,0,,,,,,,,,
O=c1cc(N2CCOCC2)nc2n(Cc3cccc(Cl)c3Cl)c(C3CC3)nn12 [GSK2358994],0,10,0,0,3,0,0,0,0,0,,,,,,,,,
NS(=O)(=O)c1cccc(-c2ccc3nccc(-c4cccc(S(N)(=O)=O)c4)c3c2)c1 [GW867253],23,12,0,0,0,0,1,0,6,2,,,,,,,,,
COc1ccc(CNC(=O)NC2CCN(c3ccnc(Nc4ccc(OC)cc4)n3)C2)cc1 (stereo not shown) [GSK1379727],0,16,0,0,0,5,22,7,0,0,,,,,,,,,
COC(=O)Nc1nc2cc(Oc3ccc(NC(=O)Nc4cc(F)ccc4F)cc3)ccc2[nH]1.Cl [GW701424],0,0,0,0,0,7,0,0,8,0,,,,,,,,,
Cc1cccc(-c2nc(-c3ccc(S(C)(=O)=O)cc3)sc2-c2ccncc2)c1,10,19,0,3,30,15,25,2,3,0,,,,,,,,,
NCCNS(=O)(=O)c1ccc(-c2ccnc3[nH]ccc23)cc1 [GSK977617],,,,0,0,,,0,,,80% and 68%,,,0% and 13%,32% and 15%,75% and 65%,54% and 40%,67% and 37%,85% and 71%
COc1ccc(S(=O)(=O)NC2CCN(c3cc(C)nc(Nc4cccc(C#N)c4)n3)CC2)cc1.O=C(O)C(F)(F)F [GSK1653539],0,3,0,0,0,17,0,0,0,0,,,,,,,,,
C[C@@H](Oc1cc(-n2cnc3ccc(NC(=O)NC(C)(C)C)cc32)sc1C(N)=O)c1ccccc1Cl [GSK346294],0,22,0,0,0,0,34,0,0,0,,,,,,,,,
Cc1cccc(-c2nc(Nc3ccc4ncsc4c3)c3ccccc3n2)n1 [GW867588],9,12,57,2,7,4,18,5,15,23,,,,,,,,,

# From publication PMC5540273 (PLoS ONE, 2017)
